Measured values from PubChem BioAssay (NCI).
About 79,000 compounds went through this panel and 15% of them were active in at least one assay; those are over-represented in the sample as a whole. The source made the active and inactive calls. Cut-off read from the data, not from the text of the source: active = growth inhibition above about 70%; inactive = the rest.

How the values were obtained:
[1] = NCI Yeast Anticancer Drug Screen. Data for the rad52 strain (AID 147);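 note: 0% = growth of vehicle-treated control cultures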; conditions: S. cerevisiae rad52 mutant growth inhibition, active compounds read high
Summary of the method: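 Genetically altered yeast (DNA damage repair defect) treated with compound; inhibition calculated relative to vehicle.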

[2] = NCI Yeast Anticancer Drug Screen. Data for the wt1 strain (AID 149);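 note: 0% = growth of vehicle-treated wt1 cultures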; conditions: S. cerevisiae wt1 strain (SPY 50644) growth inhibition, active compounds read high
Summary of the method: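 The wt1 strain was treated with compounds, and growth was compared with vehicle-treated cultures to give inhibition.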

[3] = NCI Yeast Anticancer Drug Screen. Data for the rad50EPP+ strain (AID 151);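 note: 0% = growth of vehicle-treated control cultures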; conditions: S. cerevisiae rad50 mutant strain, active compounds read high
Summary of the method: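 Strain rad50EPP+; compound exposure; % growth inhibition vs vehicle.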

[4] = NCI Yeast Anticancer Drug Screen. Data for the mgt1 strain (AID 153); conditions: S. cerevisiae mgt1 mutant growth inhibition, active compounds read high
Summary of the method: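 Read-out: yeast growth inhibition vs vehicle control. Strain mgt1, drawn from a panel altered in DNA damage repair or cell cycle control.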

[5] = NCI Yeast Anticancer Drug Screen. Data for the rad50 strain (AID 155);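 note: 0% = growth of vehicle-only cultures of the same strain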; conditions: S. cerevisiae rad50 strain growth inhibition, active compounds read high
Summary of the method: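 Cells are treated with compound, grown, and their growth is then scored against vehicle-only cultures of the same repair-deficient yeast strain.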

[6] = NCI Yeast Anticancer Drug Screen. Data for the mec2-1 strain (AID 157); conditions: S. cerevisiae mec2-1 strain, active compounds read high
Summary of the method: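 Cells of the genetically defined mec2-1 yeast strain are incubated with test compound. Inhibition of growth is calculated against vehicle-treated controls.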

[7] = NCI Yeast Anticancer Drug Screen. Data for the rad14 strain (AID 159);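 note: 0% = growth of vehicle-treated control cultures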; conditions: S. cerevisiae rad14 strain growth inhibition, active compounds read high
Summary of the method: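 Readout: yeast growth inhibition, referenced to vehicle-only cultures. Strain bears a defined alteration in DNA damage repair.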

[8] = NCI Yeast Anticancer Drug Screen. Data for the sgs1 mgt1 strain (AID 161);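 note: 0% = growth of cultures given vehicle only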; conditions: S. cerevisiae sgs1 mgt1 strain, active compounds read high
Summary of the method: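 Genetically altered yeast, compound exposure, growth inhibition relative to vehicle.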

[9] = NCI Yeast Anticancer Drug Screen. Data for the cln2 rad14 strain (AID 165);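 note: 0% = growth equal to vehicle treated cultures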; conditions: S. cerevisiae cln2 rad14 strain, active compounds read high
Summary of the method: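 The screen exposed genetically defined yeast (cln2 rad14) to test compounds and scored growth inhibition relative to vehicle-treated controls.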

[10] = NCI Yeast Anticancer Drug Screen. Data for the bub3 strain (AID 167); conditions: S. cerevisiae bub3 mutant strain, active compounds read high
Summary of the method: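 Part of a panel of yeast mutants defective in DNA damage repair or cell cycle regulation. Each strain is grown with compound, and inhibition is calculated relative to solvent-treated cultures.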

[11] = NCI Yeast Anticancer Drug Screen. Data for the wt2 strain (AID 169);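 note: 0% = growth of vehicle-treated yeast cultures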; conditions: S. cerevisiae wt2 strain growth inhibition, active compounds read high
Summary of the method: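 Steps: yeast strain treated with compound; growth recorded; inhibition calculated relative to cultures given vehicle alone.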

[12] = NCI Yeast Anticancer Drug Screen. Data for the mlh1 strain (AID 171);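 note: 0% = growth of vehicle-treated control cultures of the same strain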; conditions: S. cerevisiae mlh1 strain growth inhibition, active compounds read high
Summary of the method: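 Yeast screen: mutant strain plus compound, growth scored against vehicle control wells.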

[13] = NCI Yeast Anticancer Drug Screen. Data for the sgs1 strain (AID 173);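 note: 0% = growth of vehicle-only control cultures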; conditions: S. cerevisiae sgs1 mutant, active compounds read high
Summary of the method: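 Inhibition of yeast growth served as the measure. The mutant strain was treated with each compound, and growth was normalised to cultures receiving vehicle alone.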

[14] = NCI Yeast Anticancer Drug Screen. Data for the mlh1 rad18 strain (AID 175); conditions: S. cerevisiae mlh1 rad18 strain growth inhibition, active compounds read high
Summary of the method: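 Compound-treated yeast growth, normalised to vehicle controls. Strain bears defined DNA repair mutations.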

[15] = NCI Yeast Anticancer Drug Screen. Data for the rad18 strain (AID 177); conditions: S. cerevisiae rad18 mutant growth inhibition, active compounds read high
Summary of the method: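 Inhibition values reflect reduced yeast growth compared with vehicle-treated controls, using a strain engineered with a DNA damage repair defect.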

[16] = at 5.0 µM (retest, dose inferred, filed as 0.5)
[17] = at 50.0 µM (retest, dose inferred, filed as 5.0)

Measured: growth inhibition

CC1=C(CO)C2=C(C)C3(CC3)[C@@](C)(O)C(=O)C2=C1
active: [1]; at 100.0 µM 81% | [5]; at 100.0 µM 79% | [13]; at 100.0 µM 78% | [15]; at 3.7 µM 82% | [15]; at 11.0 µM 90% | [15]; at 33.0 µM 93% | [15]; at 100.0 µM 94%
inactive: [1]; at 1.2 µM 1% | [1]; at 3.7 µM 9% | [1]; at 11.0 µM 27% | [1]; at 33.0 µM 52% | [2]; at 1.2 µM 0% | [2]; at 3.7 µM -1% | [2]; at 11.0 µM -1% | [2]; at 33.0 µM 0% | [2]; at 100.0 µM -13% | [3]; at 1.2 µM -2% | [3]; at 3.7 µM 0% | [3]; at 11.0 µM 0% | [3]; at 33.0 µM 2% | [3]; at 100.0 µM 0% | [4]; at 1.2 µM -2% | [4]; at 3.7 µM -1% | [4]; at 11.0 µM -1% | [4]; at 33.0 µM -1% | [4]; at 100.0 µM 0% | [5]; at 1.2 µM 1% | [5]; at 3.7 µM 3% | [5]; at 11.0 µM 13% | [5]; at 33.0 µM 42% | [5]; at 50.0 µM 14% | [6]; at 1.2 µM 0% | [6]; at 3.7 µM -1% | [6]; at 11.0 µM 1% | [6]; at 33.0 µM 19% | [6]; at 50.0 µM -0.75% | [6]; at 100.0 µM 66% | [7]; at 1.2 µM 0% | [7]; at 3.7 µM -2% | [7]; at 11.0 µM 5% | [7]; at 33.0 µM 19% | [7]; at 100.0 µM 59% | [8]; at 50.0 µM 43.9% | [9]; at 50.0 µM 18.3% | [10]; at 1.2 µM -4% | [10]; at 3.7 µM -5% | [10]; at 11.0 µM -8% | [10]; at 33.0 µM -14% | [10]; at 50.0 µM -40.2% | [10]; at 100.0 µM -13% | [11]; at 1.2 µM -2% | [11]; at 3.7 µM 0% | [11]; at 11.0 µM -1% | [11]; at 33.0 µM -1% | [11]; at 100.0 µM 3% | [12]; at 1.2 µM -1% | [12]; at 3.7 µM 0% | [12]; at 11.0 µM 1% | [12]; at 33.0 µM 3% | [12]; at 100.0 µM 8% | [13]; at 1.2 µM 4% | [13]; at 3.7 µM 11% | [13]; at 11.0 µM 29% | [13]; at 33.0 µM 55% | [14]; at 50.0 µM 0.3% | [15]; at 1.2 µM 44%

CC1(C)N=C(N)N=C(N)N1c1cccc(N)c1.[Sn]
inactive: [1]; at 1.2 µM 18% | [1]; at 3.7 µM 21% | [1]; at 11.0 µM 19% | [1]; at 33.0 µM 24% | [1]; at 100.0 µM 43% | [2]; at 1.2 µM 21% | [2]; at 3.7 µM 17% | [2]; at 11.0 µM 17% | [2]; at 33.0 µM 29% | [2]; at 100.0 µM 47% | [3]; at 1.2 µM -2% | [3]; at 3.7 µM -3% | [3]; at 11.0 µM -1% | [3]; at 33.0 µM -5% | [3]; at 100.0 µM -7% | [5]; at 1.2 µM 5% | [5]; at 3.7 µM 6% | [5]; [16] 24% | [5]; at 11.0 µM 6% | [5]; at 33.0 µM 24% | [5]; [17] 36% | [5]; at 50.0 µM 9.35% | [5]; at 100.0 µM 36% | [7]; at 1.2 µM 5% | [7]; at 3.7 µM 9% | [7]; at 11.0 µM 7% | [7]; at 33.0 µM 18% | [7]; at 100.0 µM 34% | [8]; [16] 45% | [8]; at 50.0 µM 1.7% | [9]; [16] 5% | [9]; [17] 28% | [9]; at 50.0 µM -12.1% | [10]; at 1.2 µM -8% | [10]; at 3.7 µM -13% | [10]; [16] 9% | [10]; at 11.0 µM -18% | [10]; at 33.0 µM 4% | [10]; [17] 29% | [10]; at 50.0 µM 5.75% | [10]; at 100.0 µM 17% | [11]; at 1.2 µM -3% | [11]; at 3.7 µM -4% | [11]; at 11.0 µM -1% | [11]; at 33.0 µM 0% | [11]; at 100.0 µM 1% | [12]; at 1.2 µM 11% | [12]; at 3.7 µM 22% | [12]; at 11.0 µM 16% | [12]; at 33.0 µM 29% | [12]; at 100.0 µM 44% | [13]; at 1.2 µM 14% | [13]; at 3.7 µM 20% | [13]; at 11.0 µM 19% | [13]; at 33.0 µM 26% | [13]; at 100.0 µM 52% | [14]; [16] 43% | [14]; at 50.0 µM -49.6% | [15]; at 1.2 µM -3% | [15]; at 3.7 µM 2% | [15]; at 11.0 µM 4% | [15]; at 33.0 µM 17% | [15]; at 100.0 µM 35%
active: [8]; [17] 90% | [14]; [17] 78%
